# Measurements reported in the supplement of paper PMC3334620.
# Over roughly 33,000 sequences, “E-score (-0.5 to 0.5)” has its median near -0.053; the highest 2% begin near 0.37. The list comes from a sample in which the highest values are over-represented; it also holds similar and randomly drawn sequences.
# Target: Hap1 (UniProt P0CE41)
# Assay: PBM E-score (8-mer binding enrichment) (E-score (-0.5 to 0.5)); higher = stronger / more preferred TF binding
# Details: protein concentration: 200 nM; construct: GST-DNA-binding domain
# Procedure: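 Universal 'all 10-mer' protein binding microarrays (Agilent AMADID 015681) probed with GST-tagged S. cerevisiae TFs (full-length or DBD) made by in vitro transcription/translation (PURExpress), about 100-200 nM. Bound TF was detected with fluorescent anti-GST. Each ungapped 8-mer (which stands for itself and its reverse complement) is scored by the PBM enrichment score (E-score), a modified Wilcoxon-Mann-Whitney statistic from -0.5 to +0.5, computed with the Universal PBM Analysis Suite. Scale: above 0.35 generally sequence-specific binding.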
# Chain of UniProt P0CE41 (P0CE41 whole entry): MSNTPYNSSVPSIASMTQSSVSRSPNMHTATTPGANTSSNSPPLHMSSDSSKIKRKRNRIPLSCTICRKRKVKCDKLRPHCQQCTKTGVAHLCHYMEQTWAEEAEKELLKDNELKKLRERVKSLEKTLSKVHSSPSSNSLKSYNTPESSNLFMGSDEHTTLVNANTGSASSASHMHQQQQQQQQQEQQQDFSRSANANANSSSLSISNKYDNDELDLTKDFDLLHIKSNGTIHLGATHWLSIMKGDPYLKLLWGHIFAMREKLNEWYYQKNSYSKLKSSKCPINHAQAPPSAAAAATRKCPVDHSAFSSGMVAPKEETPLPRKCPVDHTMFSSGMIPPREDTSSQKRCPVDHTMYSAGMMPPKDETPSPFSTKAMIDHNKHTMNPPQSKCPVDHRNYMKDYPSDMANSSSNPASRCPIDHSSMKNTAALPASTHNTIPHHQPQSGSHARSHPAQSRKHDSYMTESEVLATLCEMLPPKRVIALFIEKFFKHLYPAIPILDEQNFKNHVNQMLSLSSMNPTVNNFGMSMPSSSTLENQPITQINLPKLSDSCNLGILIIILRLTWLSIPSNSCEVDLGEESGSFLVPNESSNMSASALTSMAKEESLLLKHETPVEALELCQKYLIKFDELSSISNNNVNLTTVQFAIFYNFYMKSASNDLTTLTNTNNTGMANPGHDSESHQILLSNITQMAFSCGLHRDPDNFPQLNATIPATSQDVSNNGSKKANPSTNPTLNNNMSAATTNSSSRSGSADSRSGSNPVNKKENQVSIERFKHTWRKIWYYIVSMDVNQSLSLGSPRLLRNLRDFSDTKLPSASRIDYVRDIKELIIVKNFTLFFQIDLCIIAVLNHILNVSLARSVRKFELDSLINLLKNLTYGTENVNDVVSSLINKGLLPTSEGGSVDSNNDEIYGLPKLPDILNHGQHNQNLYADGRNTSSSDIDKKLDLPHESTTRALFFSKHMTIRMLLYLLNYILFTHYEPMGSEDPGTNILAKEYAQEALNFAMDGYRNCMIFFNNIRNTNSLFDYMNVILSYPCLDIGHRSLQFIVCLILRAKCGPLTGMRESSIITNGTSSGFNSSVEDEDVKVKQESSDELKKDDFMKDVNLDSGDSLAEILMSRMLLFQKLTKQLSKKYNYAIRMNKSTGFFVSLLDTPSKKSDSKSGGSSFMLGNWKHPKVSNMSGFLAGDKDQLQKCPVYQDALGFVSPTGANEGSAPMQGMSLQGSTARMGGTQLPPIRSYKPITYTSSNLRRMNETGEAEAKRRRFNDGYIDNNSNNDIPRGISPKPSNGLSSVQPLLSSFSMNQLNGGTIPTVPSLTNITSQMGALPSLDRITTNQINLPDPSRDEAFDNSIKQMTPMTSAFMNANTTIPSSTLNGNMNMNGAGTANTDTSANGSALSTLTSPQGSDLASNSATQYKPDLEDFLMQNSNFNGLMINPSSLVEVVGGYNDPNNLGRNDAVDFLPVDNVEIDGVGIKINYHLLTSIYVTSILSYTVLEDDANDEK
row,Sequence,PBM E-score
1,GCTTAACC,-0.0526
2,CGCGACTA,0.197
3,GGCCGAAC,0.37
4,ACAGACGC,-0.0711
5,CTTTCGTA,-0.158
6,ATGTGCCA,-0.302
7,CCTTGTCA,-0.311
8,ATTCGGGG,0.393
9,GTCCGGAC,0.454
10,CTGCCGGC,0.322
11,CATCCGCA,0.224
12,AAAGAATT,-0.0164
13,CATTAACC,0.0537
14,GCCCGGAA,0.402
15,AGGTCCGA,0.404
16,GTTCCGCA,0.209
17,AGTGGAAG,0.0152
18,GGCGGAAC,0.257
19,CTTGGAGA,-0.0528
20,AACCCCGC,0.371
21,AGTCCAAG,-0.404
22,TGACAGAA,-0.247
23,GGTCCAAC,0.13
24,AGGTCGCA,0.101
25,CCGTTGCC,0.299
26,GGTACCAA,0.0294

row,Sequence,PBM E-score
1,CCGGATAG,0.316
2,CTCAGTTC,-0.241
3,GCCGCTTA,0.073
4,CCGGTAAG,0.391
5,AGGTTCGA,-0.0833
6,ACTATCGA,-0.0147
7,TATCAGAA,0.0826
8,ATCTGCAA,-0.287
9,AAATCCCG,0.379
10,GAAAGACA,-0.0415
11,CGCATCCA,-0.0122
12,GCGGTGGA,0.0678
13,CTAGCAGA,-0.242
14,CGCGAATA,0.182
15,ATCACGGA,0.352
16,GACGGGCC,0.142
17,AACACCTG,-0.0827
18,GGACTTAA,0.443
19,GCACTGGA,-0.275
20,TTCCGGAA,0.466
21,ATTTCACA,-0.131
22,CCGATTCC,0.405
23,CTCTCCGC,0.0772
24,AACCGGAG,0.425
25,ACCCGGGG,0.306
26,ACGCCCGC,0.183

row,Sequence,PBM E-score
1,AAGTCCAA,-0.00743
2,TAACCCGA,0.355
3,AATCCGGA,0.433
4,AAGTGACA,-0.105
5,CAATCTGA,-0.151
6,CCATGGCC,-0.0324
7,AGCGTAGA,-0.0389
8,AGCCGATC,0.245
9,ACCGACCG,0.314
10,AAGAAACA,0.00593
11,TACCCCGA,0.398
12,GCGAACGA,0.00245
13,CAGTTTGG,-0.204
14,ACAGGAGA,-0.131
15,CGTACGAG,0.0155
16,CGGAATTA,0.481
17,CGGGTTTA,0.474
18,GGGGCTCA,-0.167
19,CGACGTAG,-0.0488
20,ATCTCTAC,-0.223
21,CGGGCCCA,0.26
22,CTACCATA,-0.191
23,ACTAAAGG,-0.181
24,TGCCGGAA,0.365
25,CGGGGTTA,0.485
26,CTGCAGAC,-0.128

row,Sequence,PBM E-score
1,AAGTGCGA,0.00701
2,ACTAGTTC,-0.0373
3,TGGATGAA,-0.183
4,ACCAGAGT,-0.222
5,ACATCGCA,-0.0398
6,CCTGAGTC,-0.0525
7,AAGCCGAA,0.334
8,ACTGCTAG,-0.267
9,ACGGAAAA,0.317
10,ACGGACAC,0.278
11,GAGTGTGA,-0.176
12,AGTAGTAC,0.105
13,CGCGAGCG,0.104
14,AGTAAAGC,-0.00459
15,CCTCTAAG,-0.337
16,ATCGGATA,0.404
17,CGGCGGAA,0.396
18,CGCCATAA,-0.0284
19,CCGATAGG,0.438
20,ATACCCCG,0.346
21,CGGATGTA,0.427
22,CCGATCGG,0.402
23,AATCCTAC,-0.124
